Experimental data from PubChem BioAssay AID1159580 (chemical genetic matrix, 2015).
The campaign covered roughly 5,500 compounds. About 2,000 (36%) were called active. About 18% were inconclusive and are not listed. The list shows a part of the results. Values without a mark were called inactive. Rule as the data show it: active = normalized growth mostly below about 0.91 (no sharp cut-off); inconclusive = no clear call, values can overlap the other calls; inactive = mostly above about 0.92.

Assay: chemical genetic growth profiling, strain panel (AID 1159580);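 also: tested at 20 µM; growth read once vehicle control cultures reached saturation at 30 °C; 1 = growth at the plate median or of vehicle wells; lower values mean less growth of the strain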
Settings: S. cerevisiae deletion strains, growth OD

Q: With `O=c1c(O)c(-c2ccccc2)oc2cccc(O)c12` as the compound, how does the normalized growth (locus YAL021C, strain ccr4, hits give low values) read?
A: The normalized growth was 0.725 (active).

Q: What about the normalized growth (locus YAL026C, strain drs2, hits give low values) of the same compound?
A: The normalized growth was 0.55 (active).

Q: What about the normalized growth (locus YAL030W, strain snc1, hits give low values) of the same compound?
A: Its normalized growth is 0.881 (active).

Q: And the normalized growth (locus YBL061C, strain skt5, hits give low values)?
A: Its normalized growth is 0.802 (active).

Q: And the normalized growth (locus YBR009C, strain hhf1, hits give low values)?
A: The normalized growth was 0.856 (active).

Q: And the normalized growth (locus YBR023C, strain chs3, hits give low values)?
A: Its normalized growth is 0.666 (active).

Q: What about the normalized growth (locus YBR171W, strain sec66, hits give low values) of the same compound?
A: The normalized growth was 0.838 (active).

Q: What about the normalized growth (locus YBR231C, strain swc5, hits give low values) of the same compound?
A: The normalized growth was 0.733 (active).

Q: What about the normalized growth (locus YBR279W, strain paf1, hits give low values) of the same compound?
A: Its normalized growth is 0.867 (active).

Q: And the normalized growth (locus YCL011C, strain gbp2, hits give low values)?
A: Its normalized growth is 0.847 (active).

Q: And the normalized growth (locus YCL016C, strain dcc1, hits give low values)?
A: Its normalized growth is 0.851 (active).

Q: What about the normalized growth (locus YCL061C, strain MRC1, hits give low values) of the same compound?
A: The normalized growth was 0.821 (active).

Q: And the normalized growth (locus YCL069W, strain vba3, hits give low values)?
A: Its normalized growth is 0.816 (active).

Q: And the normalized growth (locus YCR088W, strain abp1, hits give low values)?
A: The normalized growth was 0.899 (active).

Q: And the normalized growth (locus YDL005C, strain med2, hits give low values)?
A: Its normalized growth is 0.997.

Q: And the normalized growth (locus YDL040C, strain nat1, hits give low values)?
A: Its normalized growth is 0.953.

Q: What about the normalized growth (locus YDR001C, strain nth1, hits give low values) of the same compound?
A: Its normalized growth is 0.891 (active).

Q: And the normalized growth (locus YDR069C, strain doa4, hits give low values)?
A: The normalized growth was 0.788 (active).

Q: And the normalized growth (locus YDR137W, strain rgp1, hits give low values)?
A: The normalized growth was 0.372 (active).

Q: And the normalized growth (locus YDR159W, strain sac3, hits give low values)?
A: The normalized growth was 0.89.

Q: What about the normalized growth (locus YDR195W, strain ref2) of the same compound?
A: Its normalized growth is 1.02.

Q: What about the normalized growth (locus YDR297W, strain sur2, hits give low values) of the same compound?
A: Its normalized growth is 0.919 (active).

Q: What about the normalized growth (locus YDR334W, strain swr1, hits give low values) of the same compound?
A: The normalized growth was 0.759 (active).

Q: What about the normalized growth (locus YDR335W, strain msn5, hits give low values) of the same compound?
A: The normalized growth was 0.852 (active).

Q: What about the normalized growth (locus YDR392W, strain spt3, hits give low values) of the same compound?
A: The normalized growth was 0.282 (active).

Q: And the normalized growth (locus YEL003W, strain gim4, hits give low values)?
A: Its normalized growth is 0.875 (active).

Q: What about the normalized growth (locus YEL037C, strain rad23, hits give low values) of the same compound?
A: Its normalized growth is 0.893 (active).

Q: What about the normalized growth (locus YEL061C, strain CIN8 (second series), hits give low values) of the same compound?
A: The normalized growth was 0.905 (active).

Q: And the normalized growth (locus YER015W, strain faa2, hits give low values)?
A: Its normalized growth is 0.852 (active).

Q: And the normalized growth (locus YER016W, strain bim1, hits give low values)?
A: The normalized growth was 0.914 (active).

Q: What about the normalized growth (locus YER111C, strain swi4, hits give low values) of the same compound?
A: Its normalized growth is 0.878 (active).

Q: And the normalized growth (locus YER155C, strain BEM2 (second series), hits give low values)?
A: Its normalized growth is 0.751 (active).

Q: And the normalized growth (locus YFR010W, strain ubp6, hits give low values)?
A: The normalized growth was 0.726 (active).

Q: And the normalized growth (locus YGL167C, strain pmr1, hits give low values)?
A: The normalized growth was 0.886 (active).

Q: What about the normalized growth (locus YGL173C, strain kem1, hits give low values) of the same compound?
A: The normalized growth was 0.599 (active).

Q: What about the normalized growth (locus YGL227W, strain vid30, hits give low values) of the same compound?
A: The normalized growth was 0.929.

Q: And the normalized growth (locus YGL240W, strain doc1, hits give low values)?
A: Its normalized growth is 0.739 (active).

Q: What about the normalized growth (locus YGL253W, strain hxk2, hits give low values) of the same compound?
A: The normalized growth was 0.621 (active).

Q: What about the normalized growth (locus YHR013C, strain ard1, hits give low values) of the same compound?
A: The normalized growth was 0.943.

Q: And the normalized growth (locus YHR027C, strain rpn1, hits give low values)?
A: The normalized growth was 0.751 (active).

Q: What about the normalized growth (locus YHR030C, strain SLT2, hits give low values) of the same compound?
A: Its normalized growth is 0.72 (active).

Q: What about the normalized growth (locus YHR079C, strain IRE1, hits give low values) of the same compound?
A: Its normalized growth is 0.839 (active).

Q: And the normalized growth (locus YHR142W, strain chs7, hits give low values)?
A: The normalized growth was 0.539 (active).

Q: What about the normalized growth (locus YJL092W, strain hpr5, hits give low values) of the same compound?
A: Its normalized growth is 0.863 (active).

Q: And the normalized growth (locus YJL095W, strain BCK1 (second series), hits give low values)?
A: Its normalized growth is 0.368 (active).

Q: And the normalized growth (locus YJL095W, strain BCK1, hits give low values)?
A: Its normalized growth is 0.733 (active).

Q: And the normalized growth (locus YJL115W, strain asf1, hits give low values)?
A: Its normalized growth is 0.906.

Q: What about the normalized growth (locus YJL129C, strain trk1, hits give low values) of the same compound?
A: The normalized growth was 0.673 (active).

Q: What about the normalized growth (locus YJL154C, strain vps35, hits give low values) of the same compound?
A: The normalized growth was 0.917 (active).

Q: What about the normalized growth (locus YJL164C, strain tpk1, hits give low values) of the same compound?
A: The normalized growth was 0.826 (active).

Q: And the normalized growth (locus YJL166W, strain qcr8, hits give low values)?
A: The normalized growth was 0.836 (active).

Q: What about the normalized growth (locus YJL187C, strain SWE1, hits give low values) of the same compound?
A: The normalized growth was 0.84 (active).

Q: What about the normalized growth (locus YJR066W, strain TOR1, hits give low values) of the same compound?
A: Its normalized growth is 0.741 (active).

Q: And the normalized growth (locus YKL160W, strain elf1, hits give low values)?
A: Its normalized growth is 0.881 (active).

Q: What about the normalized growth (locus YKR026C, strain gcn3, hits give low values) of the same compound?
A: Its normalized growth is 0.917 (active).

Q: And the normalized growth (locus YKR091W, strain srl3, hits give low values)?
A: The normalized growth was 0.934.

Q: And the normalized growth (locus YLL001W, strain dnm1, hits give low values)?
A: The normalized growth was 0.826 (active).

Q: And the normalized growth (locus YLL026W, hits give low values)?
A: The normalized growth was 0.829 (active).

Q: What about the normalized growth (locus YLL041C, strain sdh2, hits give low values) of the same compound?
A: Its normalized growth is 0.923 (active).

Q: What about the normalized growth (locus YLR027C, strain aat2, hits give low values) of the same compound?
A: The normalized growth was 0.842 (active).

Q: And the normalized growth (locus YLR113W, strain HOG1, hits give low values)?
A: Its normalized growth is 0.935.

Q: What about the normalized growth (locus YLR221C, strain rsa3, hits give low values) of the same compound?
A: The normalized growth was 0.815 (active).

Q: What about the normalized growth (locus YLR258W, strain gsy2, hits give low values) of the same compound?
A: Its normalized growth is 0.84 (active).

Q: And the normalized growth (locus YLR262C, strain YPT6 (second series), hits give low values)?
A: The normalized growth was 0.304 (active).

Q: And the normalized growth (locus YLR320W, strain mms22, hits give low values)?
A: The normalized growth was 0.661 (active).

Q: And the normalized growth (locus YLR342W, strain FKS1, hits give low values)?
A: Its normalized growth is 0.827 (active).

Q: What about the normalized growth (locus YLR357W, strain rsc2, hits give low values) of the same compound?
A: The normalized growth was 0.821 (active).

Q: And the normalized growth (locus YLR370C, strain arc18, hits give low values)?
A: Its normalized growth is 0.789 (active).

Q: What about the normalized growth (locus YLR384C, strain iki3, hits give low values) of the same compound?
A: Its normalized growth is 0.922.

Q: And the normalized growth (locus YML120C, strain ndi1, hits give low values)?
A: Its normalized growth is 0.828 (active).

Q: What about the normalized growth (locus YMR058W, strain fet3, hits give low values) of the same compound?
A: The normalized growth was 0.206 (active).

Q: What about the normalized growth (locus YMR125W, strain sto1, hits give low values) of the same compound?
A: The normalized growth was 0.991.

Q: And the normalized growth (locus YMR129W, hits give low values)?
A: The normalized growth was 0.916 (active).

Q: What about the normalized growth (locus YMR205C, strain PFK2, hits give low values) of the same compound?
A: Its normalized growth is 0.715 (active).

Q: And the normalized growth (locus YMR231W, strain pep5, hits give low values)?
A: Its normalized growth is 0.304 (active).

Q: What about the normalized growth (locus YNL071W, strain lat1, hits give low values) of the same compound?
A: Its normalized growth is 0.568 (active).

Q: What about the normalized growth (locus YNL183C, strain NPR1, hits give low values) of the same compound?
A: Its normalized growth is 0.793 (active).

Q: And the normalized growth (locus YNL209W, strain ssb2, hits give low values)?
A: Its normalized growth is 0.725 (active).

Q: And the normalized growth (locus YNL248C, strain rpa49, hits give low values)?
A: The normalized growth was 0.795 (active).

Q: What about the normalized growth (locus YNL322C, strain KRE1 (second series), hits give low values) of the same compound?
A: The normalized growth was 0.926.

Q: What about the normalized growth (locus YNR049C, strain mso1, hits give low values) of the same compound?
A: The normalized growth was 0.89 (active).

Q: And the normalized growth (locus YOR001W, strain rrp6, hits give low values)?
A: Its normalized growth is 0.818 (active).

Q: And the normalized growth (locus YOR070C, strain gyp1, hits give low values)?
A: The normalized growth was 0.835 (active).

Q: And the normalized growth (locus YOR080W, strain dia2, hits give low values)?
A: Its normalized growth is 0.925.

Q: And the normalized growth (locus YOR083W, strain WHI5, hits give low values)?
A: Its normalized growth is 0.826 (active).

Q: What about the normalized growth (locus YOR106W, strain vam3, hits give low values) of the same compound?
A: The normalized growth was 0.546 (active).

Q: And the normalized growth (locus YOR231W, strain MKK1, hits give low values)?
A: Its normalized growth is 0.822 (active).

Q: And the normalized growth (locus YOR265W, strain rbl2, hits give low values)?
A: Its normalized growth is 0.88 (active).

Q: And the normalized growth (locus YOR270C, strain vph1, hits give low values)?
A: The normalized growth was 0.445 (active).

Q: What about the normalized growth (locus YOR290C, strain snf2, hits give low values) of the same compound?
A: Its normalized growth is 0.795 (active).

Q: What about the normalized growth (locus YPL051W, strain arl3, hits give low values) of the same compound?
A: The normalized growth was 0.696 (active).

Q: What about the normalized growth (locus YPL078C, strain atp4, hits give low values) of the same compound?
A: The normalized growth was 0.779 (active).

Q: And the normalized growth (locus YPL106C, strain sse1, hits give low values)?
A: The normalized growth was 0.896.

Q: What about the normalized growth (locus YPL240C, strain hsp82, hits give low values) of the same compound?
A: The normalized growth was 0.936.

Q: What about the normalized growth (locus YPL256C, strain CLN2, hits give low values) of the same compound?
A: The normalized growth was 0.87.
